Screens from PubChem BioAssay.
Rows were chosen to be rich in hits. Some 3.3% of all compounds tested hit in one or more screens of this group.
SIRT5 block – sirtuin-5 (human) deacylase inhibition; Q9NXA8; Purified SirT5, succinyl-peptide AMC, trypsin-coupled fluorescence; inhibition, % at 15 µM; actives 1.1% (n = 330,000); AID 652115; in the data active = inhibition above about 15%
Target sequence (Q9NXA8 whole entry, looked up): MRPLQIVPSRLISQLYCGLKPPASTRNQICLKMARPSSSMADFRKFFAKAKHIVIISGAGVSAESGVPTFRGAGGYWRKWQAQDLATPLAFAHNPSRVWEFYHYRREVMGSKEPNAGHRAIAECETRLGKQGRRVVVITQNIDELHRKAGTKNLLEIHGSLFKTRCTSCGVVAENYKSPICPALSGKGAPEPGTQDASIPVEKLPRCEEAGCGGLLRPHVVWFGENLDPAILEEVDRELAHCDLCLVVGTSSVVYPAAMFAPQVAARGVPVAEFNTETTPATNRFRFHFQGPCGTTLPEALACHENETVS
FGF22 binding – binders of recombinant human FGF22 by thermal shift | Q9HCT0 | SYPRO orange fluorescence; percent of sucrose octasulfate shift, DMSO zero | activity (Tm shift, normalised), % at 9.99 µM | actives 1.5% (n = 340,000);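 active = mean Tm shift, scaled 0 neutral to 100 positive control, at about 1.3% or above, every replicate too, limit read from the data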
Casp6 inh – inhibitors of human caspase-6 | purified caspase-6, Z-VEID-R110 cleavage fluorescence | actives 0.53% (n = 350,000) | inhibition, % at 12.5 µM | AID 686996 | P55212;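 active = mean inhibition across replicates at least about 35%, with every replicate also reaching that limit, limit read from the data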
Target sequence (P55212 24-179 limits assumed): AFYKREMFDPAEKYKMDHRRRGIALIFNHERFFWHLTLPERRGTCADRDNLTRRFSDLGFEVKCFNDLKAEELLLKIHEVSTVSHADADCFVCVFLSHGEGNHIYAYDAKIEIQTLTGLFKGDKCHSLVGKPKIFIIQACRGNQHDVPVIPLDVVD
Target sequence (P55212 194-293 limits assumed): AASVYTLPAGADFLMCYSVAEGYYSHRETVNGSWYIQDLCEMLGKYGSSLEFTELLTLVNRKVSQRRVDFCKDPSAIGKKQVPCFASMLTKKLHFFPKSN
ERAP1 HTS inh – inhibitors of human ERAP1 aminopeptidase; recombinant ERAP1, Leu-AMC fluorescence, 60 min; inhibition, % at 10.7 µM; actives 0.15% (n = 340,000); Q9NZ08;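 active = mean replicate inhibition of at least 30%, or all replicates individually reaching that 30% level; inactive = mean below 30% and not every replicate reaching it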
GSIS activator – primary screen for activators of insulin secretion dependent on glucose, INS-1E cells, GLuc reporter luminescence. activation, % at 16.6 µM. AID 743287. INS-1E GLuc reporter insulin secretion, 2-3 h. actives 0.61% (n = 370,000);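 active = lowest replicate activation of at least 40%, so every replicate reaches that level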
Numbers stand for hits; . = inactive; / = no result shown.

SMILES | SIRT5 block | FGF22 binding | Casp6 inh | ERAP1 HTS inh | GSIS activator
C[C@H](CO)N1C[C@H](C)[C@H](CN(C)Cc2ccc(Oc3ccccc3)cc2)Oc2ccc(NS(=O)(=O)c3ccccc3)cc2C1=O | . | . | . | . | .
Cc1cccc(C)c1N1C(=O)CC(Sc2ccccc2N)C1=O (centres undefined) | / | 44 | . | . | /
O=C(NCCc1ccc(Cl)cc1)C1CCC(=O)N(C2CCCCCC2)C1 (centres undefined) | 25 | . | . | . | .
O=C(C[C@@H]1CC[C@@H](NS(=O)(=O)c2ccccc2F)[C@@H](CO)O1)NCCCN1CCOCC1 | . | . | . | . | .
O=C(CSc1ccc(-c2ccccc2)nn1)N1CCCCC1 | . | . | . | . | .
COc1ccccc1CN(C)C[C@@H]1OCc2ccccc2-c2c(n(C)c3ccccc23)C(=O)N([C@H](C)CO)C[C@@H]1C | . | . | . | . | .
C[C@H]1CN([C@@H](C)CO)C(=O)c2cc(C#CC3CC3)cnc2O[C@@H]1CN(C)C(=O)c1ccncc1 | / | / | / | / | .
C[C@@H]1CCCCO[C@@H](CN(C)C(=O)c2ccccc2)[C@@H](C)CN([C@@H](C)CO)C(=O)c2cc(NS(=O)(=O)c3cn(C)cn3)ccc2O1 | . | / | . | . | .
CCSc1nnc(NC(=O)Cc2ccc(OC)cc2)s1 | 20 | / | . | . | .
COc1cc(/C=C2\SC(=O)NC2=O)ccc1Oc1ccc([N+](=O)[O-])cc1[N+](=O)[O-] | . | . | 39 | . | .
Oc1ccccc1C=NNC(=S)Nc1ccc(F)cc1 | . | . | . | . | .
COc1ccc(NC(=O)N(C)C[C@@H]2Oc3ccc(NC(=O)Nc4cccc5ccccc45)cc3CC(=O)N([C@@H](C)CO)C[C@H]2C)cc1 | . | . | . | . | .
COCc1cc(SC2CCCCC2)nc(C)n1 | / | 43 | . | . | .
COc1ccc(C(=O)OCC(=O)c2c(N)n(C)c(=O)n(C)c2=O)c(OC)c1OC | . | . | . | . | 45
O=[N+]([O-])c1ccccc1S(=O)(=O)Nc1ccc(S(=O)(=O)Nc2nccs2)cc1 | . | . | . | . | .
COc1ccc(-n2c(CN3CCN(Cc4ccccc4)CC3)nc3ccc([N+](=O)[O-])cc3c2=O)c(OC)c1 | 35 | . | . | / | /
C[C@H](CO)N1C[C@H](C)[C@H](CN(C)C(=O)Nc2ccc3c(c2)OCO3)Oc2ccc(NC(=O)Cc3ccccc3)cc2C1=O | / | . | . | . | .
CC(C)[C@H](NC(=O)OCc1ccccc1)C(=O)OCC(=O)NCc1ccco1 | / | 43 | . | . | /
COc1cccc(S(=O)(=O)N(C)C[C@@H]2Oc3cc(C#CCC(C)C)ccc3S(=O)(=O)N([C@@H](C)CO)C[C@@H]2C)c1 | . | . | . | . | .
CCCC#Cc1ccc2c(c1)O[C@H](CN(C)C(=O)c1ccccc1F)[C@@H](C)CN([C@H](C)CO)S2(=O)=O | . | . | . | . | .
COc1ccc(CCn2c(=N)c(C(=O)NCC3CCCO3)cc3c(=O)n4cccc(C)c4nc32)cc1 (centres undefined) | . | . | . | . | /
COC(=O)C[C@H]1CC[C@@H]2[C@@H](COc3ccc(NC(=O)Nc4cccc(F)c4)cc3C(=O)N2C)O1 | . | . | . | . | .
N/C(=N\OC(=O)c1cccc(Cl)c1)c1ccncc1 | . | 45 | . | . | .
Cc1ccc(S(=O)(=O)N(C)C(=O)NC(=O)NS(=O)(=O)c2ccccc2)cc1 | . | 44 | . | . | .
C[C@@H]1CN([C@@H](C)CO)C(=O)c2cc(NS(=O)(=O)c3ccccc3)ccc2O[C@@H](C)CCCCO[C@@H]1CN(C)Cc1ccccc1 | . | . | . | . | .
SMILES | SIRT5 block | FGF22 binding | Casp6 inh | ERAP1 HTS inh | GSIS activator
C/C=C/C(=O)OCC(=O)Nc1ccc(OC)c(OC)c1 | . | 43.2 | . | . | .
C[C@H]1CN([C@@H](C)CO)C(=O)Cc2cc(NC(=O)Nc3ccc(F)cc3)ccc2O[C@H]1CN(C)Cc1ccncc1 | . | . | . | . | .
CCC(=O)N/N=C/c1ccc(-c2ccc([N+](=O)[O-])cc2)o1 | . | . | . | . | .
CCC/C(O)=C1\C(=O)CCCC1=NCCc1c(C)[nH]c2ccccc12 | 25 | . | . | . | .
O=C(N/N=C/c1sc(=O)[nH]c1-[n+]1ccccc1)c1ccccc1[O-] | . | . | . | . | .
COc1ccccc1CNC(=O)C1CCC(CNS(=O)(=O)c2cccs2)CC1 (centres undefined) | . | . | . | . | .
CC(C)OC(=O)C1C(=O)CC(C)(O)C(C(=O)OC(C)C)C1c1ccc(F)cc1 (centres undefined) | . | . | . | . | .
CN(C)C(=O)c1cccc(-c2ccc3c(c2)[C@H]2[C@H](CCN2C(=O)c2ccncc2)[C@@H](CO)N3C)c1 | . | . | . | . | .
O=C(C[C@H]1CC[C@@H](NC(=O)c2ccccc2)[C@H](CO)O1)NCCc1ccncc1 | 32 | . | . | . | .
CC1CC2C(C(O)CC3(C)C2CCC3(O)C(=O)CO)C2(C)C=CC(=O)C=C12 (centres undefined) | 34.7 | . | . | . | .
O=C1OC(c2cccs2)=N/C1=C/c1ccc(-c2cccc(C(=O)O)c2)o1 | . | 9.4 | . | . | /
C[C@@H]1CN([C@@H](C)CO)C(=O)Cc2cc(NC(=O)Nc3ccc(F)cc3)ccc2O[C@H]1CN(C)Cc1ccc2c(c1)OCO2 | . | . | . | . | .
COc1ccccc1NC(=O)N1CCCCN2[C@@H](CO)[C@H](c3ccc(C#CC4CCCC4)cc3)[C@@H]2C1 | 17 | . | . | . | .
CNS(=O)(=O)c1ccc2nc(NC(=O)/C=C/c3ccco3)sc2c1 | . | 43 | . | . | .
O=C(CCN1C(=O)/C(=C\c2ccco2)SC1=S)Nc1ccc(C(=O)O)c(O)c1 | 57 | . | 73 | . | .
C[C@@H]1CN([C@@H](C)CO)C(=O)Cc2cc(NC(=O)NC3CCCCC3)ccc2O[C@@H]1CN(C)Cc1ccc(C(=O)O)cc1 | . | . | . | . | .
O=[N+]([O-])c1ccc2c(c1)nc1n2CCCCC1 | 16.6 | . | . | . | .
C[C@H](CO)N1C[C@H](C)[C@H](CN(C)S(C)(=O)=O)OCCCC[C@H](C)Oc2ccc(NC(=O)Nc3ccccc3)cc2C1=O | . | . | . | . | .
FC(F)(F)c1nc(SCc2ccc(Cl)cc2Cl)n[nH]1 | . | . | . | . | /
C[C@H](O)C#Cc1ccc2c(c1)O[C@@H](CN(C)Cc1ccc(-c3ccccc3)cc1)[C@@H](C)CN([C@H](C)CO)S2(=O)=O | 23 | . | . | . | .
COc1ccc(CCCNC(=O)C2CCC(=O)N(Cc3ccc(Cl)cc3)C2)cc1 (centres undefined) | 32 | . | . | . | .
CC(C)N1C(=O)N(c2cccc(Cl)c2)C(C)(O)CC1(C)C (centres undefined) | . | . | . | . | 64
COc1ccc(NC(=O)[C@@H](NC(N)=O)C(C)C)cc1Cl | . | 44 | . | . | .
O=C(NCc1ccccc1)NC(O)C(Cl)(Cl)Cl (centres undefined) | . | 44 | . | . | .
